The panel holds about 83,000 compounds, 20% with a hit somewhere; the sample as a whole holds those more often.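 Results are percent growth after 48 hours of single-concentration exposure. 100 means growth as in untreated cells, lower positive values show inhibition; negative values down to -100 show cell death.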 Calls of active or inactive are those of the source. The calls were made as follows: active = growth percent below 10; inactive = the rest.
test system: SN12C renal; experiment: NCI-60 one-dose screen, 48 h (100 = growth as untreated, 0 = no growth, -100 = all killed); settings: 10 µM unless noted

Row | Structure (SMILES) | growth
1 | O=C1/C(=C/c2ccc(F)cc2)CN(C(=O)CCN2CCC(=NO)CC2)C/C1=C\c1ccc(F)cc1 | -35.4% (active)
2 | CC/C=C\C[C@H](O)C/C=C1/C(=O)C=C[C@@H]1C/C=C\CCCC(N)=O | -4.37% (active)
3 | CC/C=C\C[C@H](F)C/C=C1/C(=O)C=C[C@@H]1C/C=C\CCCC(=O)OC | -14.4% (active)
4 | Nc1nc2c(c3ncccc13)C(c1ccc(Cl)c(Cl)c1)Cc1ncccc1-2 (stereo unspecified) | 34.1% (inactive)
5 | Cn1c(=O)c2c(ncn2CC[N+](C)(C)C)n(C)c1=O | 103% (inactive)
6 | O=C(O)c1cccc2c1-c1ccccc1C2=O | 84.2% (inactive)
7 | CCOC(=O)C(C#N)C1CCCCC1 (stereo unspecified) | 79.6% (inactive)
8 | CCCCNP1(NCCCC)=NP(NCCCC)(NCCCC)=NP(NCCCC)(NCCCC)=NP(NCCCC)(NCCCC)=N1 | 20.1% (inactive)
9 | CC(=O)C1=C(O)C=C2Oc3c(C(=O)/C=C/c4cc(C(F)(F)F)cc(C(F)(F)F)c4)c(O)c(C)c(O)c3[C@]2(C)C1=O | -34.1% (active)
10 | COc1ccc(OCC(=O)Nc2ccc(-c3nc4ccccc4s3)cc2C)cc1 | 88.8% (inactive)
11 | CCCCCCCCCC(=O)Oc1ccc(/C(=C(/C)c2ccccc2)c2ccc(OCCN3CCCC3)cc2)cc1 | 44.8% (inactive)
12 | COc1cccc(-c2nc3sccn3c2-c2ccnc(NCCCNS(=O)(=O)c3ccc(Cl)cc3)c2)c1 | 41.1% (inactive)
13 | CC/C=C\C[C@H](O)C/C=C1/C(=O)C=C[C@@H]1C/C=C\CCCC(=O)NC | -3.66% (active)
14 | COc1cccc(/C=C\C(=O)c2ccccc2)c1 | 70.1% (inactive)
15 | C=C1CC2(OC1=O)C(=O)Nc1ccccc12 (stereo unspecified) | 40.5% (inactive)
16 | Cc1ccc2c(c1)C(=O)/C(=C/c1ccc(OCC(=O)c3ccccc3)cc1)O2 | 98.6% (inactive)
17 | CCN(C(=O)CN1CCN(c2cc3c(cc2F)c(=O)c(C(=O)O)cn3C2CC2)CC1)c1nc(-c2ccc(OC)cc2)cs1 | 9.96% (active)
18 | CS(CCCCN=C=S)=NC(=O)c1c(F)c(F)c(F)c(F)c1F (stereo unspecified) | 61.1% (inactive)
19 | Cc1ccccc1CCO | 107% (inactive)

Row | Structure (SMILES) | growth
20 | O=C(O)c1c([N+](=O)[O-])cnc2ccccc12 | 97.2% (inactive)
21 | CC(=O)C1=C(O)C=C2Oc3c(C(=O)/C=C/c4cc(Cl)cc(Cl)c4)c(O)c(C)c(O)c3[C@]2(C)C1=O | -31.8% (active)
22 | COc1cc(NC(N)=NCC(C)(C)COc2ccc(C(F)(F)F)cc2)cnc1C#N | 66.8% (inactive)
23 | CC1=CC(=O)CC(C)(C)[C@@]1(O)/C=C/[C@@H](C)O | 105% (inactive)
24 | OC(c1cc(-c2ccccc2)nc2ccc(Cl)cc12)C1CCCCN1 (stereo unspecified) | 66.3% (inactive)
25 | CCC(=O)OCc1cccc(OC)c1 | 99% (inactive)
26 | CCCCCCCCCCCCCC(=O)C(C)N (stereo unspecified) | 5.02% (active)
27 | CC1=C(C)C(=O)OC([C@](C)(O)[C@]2(O)CC[C@@]3(O)[C@@H]4C[C@H]5O[C@]56CC=CC(=O)[C@]6(C)[C@H]4CC[C@]23COC(=O)c2ccc(C)o2)C1 (stereo partly specified) | -61% (active)
28 | C=C1CC[C@@H]2[C@](C)(COC(C)=O)[C@H](OC(C)=O)CC[C@@]2(C)[C@@H]1CC(Nc1ccc(S(=O)(=O)Nc2ccc(Cl)nn2)cc1)C1=CCOC1=O (stereo partly specified) | -27.6% (active)
29 | CC(C)[C@H]1COC(=O)N1[C@@H]1C(=O)N([C@@H](CCC(=O)N2CCN(C3CCCC3)CC2)C(=O)N[C@@H]2CCCc3ccccc32)[C@@H]1/C=C/c1cccc(Br)c1 | 38% (inactive)
30 | Cc1cc(Cl)ccc1Nc1nc(C(F)(F)F)ccc1C(=O)N/N=C/c1ccc(F)cc1 | 8.7% (active)
31 | Cn1c(=O)c2[nH]c(C(O)C(O)C(O)C(O)CO)nc2n(C)c1=O (stereo unspecified) | 107% (inactive)
32 | C(=N\Nc1ccccn1)/c1ccccn1 | 36.5% (inactive)
33 | COc1cccc(-c2cn3c(ccc4ccccc43)n2)c1 | 40.2% (inactive)
34 | COc1ccc2c(c1)C(=O)/C(=C/c1cccc(OCC(=O)Nc3nc4c(s3)CCCC4)c1)O2 | 28.7% (inactive)
35 | c1ccc(-c2nc(N3CCOCC3)c3c4c(sc3n2)CCCCC4)nc1 | 69% (inactive)
36 | COc1ccc(-c2cn3c(ccc4ccccc43)n2)cc1 | 89.9% (inactive)
37 | COc1cc(OC)c(/C=C/C(=O)c2c(OC)cc(OC)cc2OC)c(OC)c1 | 22.6% (inactive)
38 | COc1ccc(-c2cc(-c3ccc(N(C)C)cc3)nc(NC(=O)c3ccncc3)n2)cc1 | 104% (inactive)

test system: UO-31 renal; experiment: as above; settings: 10 µM unless noted

Row | Structure (SMILES) | growth
39 | O=C1/C(=C/c2ccc(F)cc2)CN(C(=O)CCN2CCC(=NO)CC2)C/C1=C\c1ccc(F)cc1 | -100% (active)
40 | CC/C=C\C[C@H](O)C/C=C1/C(=O)C=C[C@@H]1C/C=C\CCCC(N)=O | -70.8% (active)
41 | CC/C=C\C[C@H](F)C/C=C1/C(=O)C=C[C@@H]1C/C=C\CCCC(=O)OC | -4.75% (active)
42 | Nc1nc2c(c3ncccc13)C(c1ccc(Cl)c(Cl)c1)Cc1ncccc1-2 (stereo unspecified) | 36.9% (inactive)
43 | Cn1c(=O)c2c(ncn2CC[N+](C)(C)C)n(C)c1=O | 91.7% (inactive)
44 | O=C(O)c1cccc2c1-c1ccccc1C2=O | 94.3% (inactive)
45 | CCOC(=O)C(C#N)C1CCCCC1 (stereo unspecified) | 91.1% (inactive)
46 | CCCCNP1(NCCCC)=NP(NCCCC)(NCCCC)=NP(NCCCC)(NCCCC)=NP(NCCCC)(NCCCC)=N1 | 37.6% (inactive)
47 | CC(=O)C1=C(O)C=C2Oc3c(C(=O)/C=C/c4cc(C(F)(F)F)cc(C(F)(F)F)c4)c(O)c(C)c(O)c3[C@]2(C)C1=O | -31.4% (active)
48 | COc1ccc(OCC(=O)Nc2ccc(-c3nc4ccccc4s3)cc2C)cc1 | 44.7% (inactive)
49 | CCCCCCCCCC(=O)Oc1ccc(/C(=C(/C)c2ccccc2)c2ccc(OCCN3CCCC3)cc2)cc1 | 7.66% (active)
50 | COc1cccc(-c2nc3sccn3c2-c2ccnc(NCCCNS(=O)(=O)c3ccc(Cl)cc3)c2)c1 | 11.9% (inactive)
51 | CC/C=C\C[C@H](O)C/C=C1/C(=O)C=C[C@@H]1C/C=C\CCCC(=O)NC | -76.8% (active)
52 | COc1cccc(/C=C\C(=O)c2ccccc2)c1 | 60.2% (inactive)
53 | C=C1CC2(OC1=O)C(=O)Nc1ccccc12 (stereo unspecified) | 19.7% (inactive)
54 | Cc1ccc2c(c1)C(=O)/C(=C/c1ccc(OCC(=O)c3ccccc3)cc1)O2 | 85.5% (inactive)
55 | CCN(C(=O)CN1CCN(c2cc3c(cc2F)c(=O)c(C(=O)O)cn3C2CC2)CC1)c1nc(-c2ccc(OC)cc2)cs1 | 33% (inactive)
56 | CS(CCCCN=C=S)=NC(=O)c1c(F)c(F)c(F)c(F)c1F (stereo unspecified) | 59.6% (inactive)
57 | Cc1ccccc1CCO | 88.8% (inactive)

Row | Structure (SMILES) | growth
58 | O=C(O)c1c([N+](=O)[O-])cnc2ccccc12 | 64.9% (inactive)
59 | CC(=O)C1=C(O)C=C2Oc3c(C(=O)/C=C/c4cc(Cl)cc(Cl)c4)c(O)c(C)c(O)c3[C@]2(C)C1=O | -15.1% (active)
60 | COc1cc(NC(N)=NCC(C)(C)COc2ccc(C(F)(F)F)cc2)cnc1C#N | 29.8% (inactive)
61 | CC1=CC(=O)CC(C)(C)[C@@]1(O)/C=C/[C@@H](C)O | 95.3% (inactive)
62 | OC(c1cc(-c2ccccc2)nc2ccc(Cl)cc12)C1CCCCN1 (stereo unspecified) | 20.5% (inactive)
63 | CCC(=O)OCc1cccc(OC)c1 | 92.9% (inactive)
64 | CCCCCCCCCCCCCC(=O)C(C)N (stereo unspecified) | 64.9% (inactive)
65 | CC1=C(C)C(=O)OC([C@](C)(O)[C@]2(O)CC[C@@]3(O)[C@@H]4C[C@H]5O[C@]56CC=CC(=O)[C@]6(C)[C@H]4CC[C@]23COC(=O)c2ccc(C)o2)C1 (stereo partly specified) | -96.6% (active)
66 | C=C1CC[C@@H]2[C@](C)(COC(C)=O)[C@H](OC(C)=O)CC[C@@]2(C)[C@@H]1CC(Nc1ccc(S(=O)(=O)Nc2ccc(Cl)nn2)cc1)C1=CCOC1=O (stereo partly specified) | 18.4% (inactive)
67 | CC(C)[C@H]1COC(=O)N1[C@@H]1C(=O)N([C@@H](CCC(=O)N2CCN(C3CCCC3)CC2)C(=O)N[C@@H]2CCCc3ccccc32)[C@@H]1/C=C/c1cccc(Br)c1 | 31% (inactive)
68 | Cc1cc(Cl)ccc1Nc1nc(C(F)(F)F)ccc1C(=O)N/N=C/c1ccc(F)cc1 | 2.45% (active)
69 | Cn1c(=O)c2[nH]c(C(O)C(O)C(O)C(O)CO)nc2n(C)c1=O (stereo unspecified) | 91.8% (inactive)
70 | C(=N\Nc1ccccn1)/c1ccccn1 | -10.7% (active)
71 | COc1cccc(-c2cn3c(ccc4ccccc43)n2)c1 | 37.2% (inactive)
72 | COc1ccc2c(c1)C(=O)/C(=C/c1cccc(OCC(=O)Nc3nc4c(s3)CCCC4)c1)O2 | -78.2% (active)
73 | c1ccc(-c2nc(N3CCOCC3)c3c4c(sc3n2)CCCCC4)nc1 | 35.7% (inactive)
74 | COc1ccc(-c2cn3c(ccc4ccccc43)n2)cc1 | 56.1% (inactive)
75 | COc1cc(OC)c(/C=C/C(=O)c2c(OC)cc(OC)cc2OC)c(OC)c1 | 30.3% (inactive)
76 | COc1ccc(-c2cc(-c3ccc(N(C)C)cc3)nc(NC(=O)c3ccncc3)n2)cc1 | 72.1% (inactive)

— PubChem BioAssay (NCI)
